{"source": "PubChem BioAssay AID588342", "about": "(National Center for Advancing Translational Sciences (NCATS), 2011)", "note": "Screen size: about 360,000 compounds; about 25,000 (6.9%) were called active. Where a call stands in place of a potency, no number is given. Roughly 9% stayed inconclusive and do not appear here. Calls come from the whole dose curve; as a rule, active = well fitted inhibition curve with a large enough effect; inconclusive = small, poorly fitted or top-dose-only effect; inactive = flat fitted curve, though single readings scatter. The full list was thinned out, with actives kept by preference."}
{"biological_target": "Luciferin 4-monooxygenase (Photinus pyralis) (UniProt P08659)", "sequence (P08659 whole entry, looked up)": "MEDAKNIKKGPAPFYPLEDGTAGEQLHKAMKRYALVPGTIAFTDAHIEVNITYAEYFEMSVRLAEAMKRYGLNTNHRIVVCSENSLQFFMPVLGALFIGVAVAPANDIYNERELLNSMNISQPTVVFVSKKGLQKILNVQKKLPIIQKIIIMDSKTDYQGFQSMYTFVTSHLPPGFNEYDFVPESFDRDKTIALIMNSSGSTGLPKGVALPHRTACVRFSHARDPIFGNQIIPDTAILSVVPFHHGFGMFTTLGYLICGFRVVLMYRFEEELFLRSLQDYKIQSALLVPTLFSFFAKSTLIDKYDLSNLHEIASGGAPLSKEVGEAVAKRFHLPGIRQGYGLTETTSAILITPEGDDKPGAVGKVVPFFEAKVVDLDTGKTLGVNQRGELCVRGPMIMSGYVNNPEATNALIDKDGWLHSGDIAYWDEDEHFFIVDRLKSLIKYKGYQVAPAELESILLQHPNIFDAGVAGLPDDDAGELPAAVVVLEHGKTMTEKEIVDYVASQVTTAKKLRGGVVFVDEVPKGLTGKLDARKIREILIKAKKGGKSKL", "test": "qHTS profiling assay for firefly luciferase inhibitor/activator using purifed enzyme and Km concentrations of substrates (counterscreen for miR-21 project); note: nearly all actives have a fitted effect of over 55% in size; note: potency is the fitted concentration of half-maximal effect", "conditions": "purified FLuc, luminescence inhibition; series mostly up to 57.5 µM", "in_short": "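Purified P. pyralis luciferase, 10 nM final, with Km-level 10 uM D-luciferin and 10 uM ATP in 50 mM Tris acetate pH 7.5, 10 mM Mg acetate, 0.01% Tween-20, 0.05% BSA; 6-point qHTS titration about 60 µM downward; luminescence read.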"}
{"compound": "CCOc1ccc(S(=O)(=O)c2cn(Cc3ccc(OC)cc3)c3ccc(F)cc3c2=O)cc1", "Potency": "inactive"}
{"compound": "CCOCCCNC(=O)c1ccc2nc(CCc3ccccc3)oc2c1", "Potency": "inactive"}
{"compound": "O=C(CN1CCc2cc3c(cc2C1)OCCCO3)Nc1ccccc1", "Potency": "inactive"}
{"compound": "Cc1cc2nc(-c3ccc(NC(=O)c4cccnc4)cc3)oc2cc1C", "Potency": "6.75 µM (active)"}
{"compound": "COc1ccc(-c2nn3c(=O)cc(CN4CCN(C(=O)c5ccc(OC)c(OC)c5)CC4)nc3s2)cc1", "Potency": "inactive"}
{"compound": "O=C(Nc1cc(C(F)(F)F)ccc1Cl)c1ccc2c(c1)CCN2S(=O)(=O)c1ccccc1", "Potency": "inactive"}
{"compound": "CC(=O)NC1C(Oc2ccc(C)cc2)OC2COC(c3ccco3)OC2C1O", "note": "(configuration not stated)", "Potency": "inactive"}
{"compound": "C=CCOc1ccc(/C=C2\\SC(=S)N(CCC(=O)O)C2=O)cc1", "Potency": "1.69 µM (active)"}
{"compound": "O=C(c1cc(COc2cccc(C(F)(F)F)c2)on1)N1CCSCC1", "Potency": "inactive"}
{"compound": "CCOC(=O)c1ccccc1NC(=O)COC(=O)C(Cc1c[nH]c2ccccc12)NC(C)=O", "note": "(configuration not stated)", "Potency": "inactive"}
{"compound": "O=C(c1ccccc1)N1CCC(CC2CC(c3ccc(Cl)cc3)=NO2)(C(=O)NCC2CCCCC2)CC1", "note": "(configuration not stated)", "Potency": "inactive"}
{"compound": "O=C(O)c1ccc2c(c1)N(Cc1ccc(F)cc1)C(=O)c1ccccc1S2=O", "note": "(configuration not stated)", "Potency": "inactive"}
{"compound": "Cc1ccc(C(=O)Nc2ccc(NC(=O)c3cccs3)cc2)c(C)c1", "Potency": "inactive"}
{"compound": "COc1ccccc1C(=O)NC(=O)COC(=O)C1CC1", "Potency": "9.53 µM (active)"}
{"compound": "CCC(C)Cn1c(O)cc2nn(-c3nc4ccccc4s3)c(=O)c-2c1C", "note": "(configuration not stated)", "Potency": "0.301 µM (active)"}
{"compound": "Cc1[nH]c(=O)c(C(=O)/C=C/c2ccccc2)c2c1CCCC2", "Potency": "inactive"}
{"compound": "Cc1c(NC(=O)Cc2ccccc2)cccc1-c1nc2cccnc2s1", "Potency": "inactive"}
{"compound": "COc1cccc(C2=CC(=O)C[C@H](c3ccc(OC)c(OC)c3)C2)c1", "Potency": "inactive"}
{"compound": "Cc1noc(C)c1/C=N/Nc1ccc2ccccc2n1", "Potency": "1.69 µM (active)"}
{"compound": "COc1cc(C(=O)Nc2ccc(OCc3cc(=O)n4cc(C)sc4n3)cc2)cc(OC)c1OC", "Potency": "inactive"}
{"compound": "Cc1c(Cl)cccc1NC(=O)CCC(=O)N/N=C/c1ccco1", "Potency": "inactive"}
{"compound": "CCN(CC)C(=O)CSc1nc2cc3c(cc2c(=O)n1CCCC(=O)NCc1ccc2c(c1)OCO2)OCO3", "Potency": "inactive"}
{"compound": "N=c1oc2ccccc2cc1C(=O)NCc1ccccc1", "Potency": "9.53 µM (active)"}
{"compound": "COc1ccc(NC(=O)C/C(C)=N/NC(=O)c2cnccn2)cc1Cl", "Potency": "inactive"}
{"compound": "CC(NS(=O)(=O)c1ccc(OCC(=O)N2CCCC2)cc1)c1ccccc1", "note": "(configuration not stated)", "Potency": "inactive"}
{"compound": "Cc1ccc(CSc2nc3cccnc3n2Cc2ccc(C(=O)NC3CC3)cc2)cc1", "Potency": "0.379 µM (active)"}
{"compound": "COc1ccc2nc(SCC(=O)Nc3c(C)cc(C)cc3C)[nH]c2c1", "Potency": "inactive"}
{"compound": "CC(=O)OC1=C(C(C)=O)N(Cc2ccccc2)S(=O)(=O)c2ccccc21", "Potency": "inactive"}
{"compound": "Cc1nc(C)c(-c2csc(NCCc3ccccc3)n2)s1", "Potency": "16.9 µM (active)"}
{"compound": "O=C(c1cccc(Cl)c1)N1CCN(CCc2ccncc2)CC1", "Potency": "inactive"}
{"compound": "COc1ccc(-c2noc(CCCC(=O)NC3CCCC3)n2)cc1OC", "Potency": "inactive"}
{"compound": "CC1=C(C(=O)Nc2ccccc2Cl)C(c2cccs2)n2ncnc2N1", "note": "(configuration not stated)", "Potency": "inactive"}
{"compound": "Cc1ccc(C)c(OCC(=O)Nc2sc3c(c2C#N)CCCC3)c1C", "Potency": "inactive"}
{"compound": "COc1ccc(OC)c(S(=O)(=O)Nc2ccccc2F)c1", "Potency": "inactive"}
{"compound": "COc1cccc(CNC(=O)C(=O)NCC(c2cccs2)S(=O)(=O)c2ccccc2)c1", "note": "(configuration not stated)", "Potency": "inactive"}
{"compound": "Cc1ccc(C(=O)CC2(O)C(=O)N(CCc3ccccc3)c3ccc(Br)cc32)cc1", "note": "(configuration not stated)", "Potency": "inactive"}
{"compound": "O=C(CCNC(=O)c1ccc(Br)cc1)Nc1cccc(S(=O)(=O)N2CCCCC2)c1", "Potency": "inactive"}
{"compound": "O=C(Nc1ccc(S(=O)(=O)N2CCCC2)cc1Cl)C1=COCCO1", "Potency": "inactive"}
{"compound": "CCOC(=O)c1c(C)oc2nc(C)nc(Nc3ccc(CC)cc3)c12", "Potency": "inactive"}
{"compound": "CCC1=NN2C(=N)/C(=C/c3cc(C)n(-c4ccccc4)c3C)C(=O)N=C2S1", "Potency": "26.9 µM (active)"}
{"compound": "CCOc1ccc(N=C2NC(=O)S/C2=C\\c2ccc(O)cc2)cc1", "Potency": "inactive"}
{"compound": "CN=C1C=C/C(=N/N=c2\\ccn(O)cc2C)C=C1C", "Potency": "15.1 µM (active)"}
{"compound": "Cc1ccc2nc(Nc3ccccc3)cc(C)c2c1", "Potency": "23.9 µM (active)"}
{"compound": "COc1ccc(C)cc1Nc1nc(C)nc2c1oc1ccccc12", "Potency": "inactive"}
{"compound": "COc1ccc(C[C@H](C(=O)O)N2C(=O)c3ccc(C(=O)O)cc3C2=O)cc1", "Potency": "inactive"}
{"compound": "CCN1CCN(CCCNC(=O)c2cnn(-c3ccc(C)cc3C)c2C2CCN(C(=O)OC(C)(C)C)CC2)CC1", "Potency": "inactive"}
{"compound": "Cc1ccc(C(=O)Nc2ncccc2C)cc1S(=O)(=O)N1CCOCC1", "Potency": "inactive"}
{"compound": "OCCNc1nc(Nc2ccc(Cl)c(Cl)c2)nc2ccccc12", "Potency": "6.01 µM (active)"}
{"compound": "CCOC(=O)c1scc(-c2ccc(C)cc2)c1S(=O)(=O)Nc1cc(C)ccc1C", "Potency": "inactive"}
{"compound": "Cc1ccc(O)c(NC(=O)c2cc(-c3ccco3)on2)c1", "Potency": "6.01 µM (active)"}
{"compound": "CCS(=O)(=O)c1nc(S(=O)(=O)c2ccc(C)cc2)c(NCc2ccc(Cl)cc2)s1", "Potency": "inactive"}
{"compound": "Cc1ccc2nc(Nc3ccccc3O)nc(-c3ccccc3)c2c1", "Potency": "inactive"}
{"compound": "Cc1cccc(Nc2ccccc2C(=O)NCc2ccco2)c1C", "Potency": "inactive"}
{"compound": "COc1ccc(CCC(=O)N2CCN(S(=O)(=O)c3ccc(OC)cc3)CC2)cc1", "Potency": "inactive"}
{"compound": "O=C(CCN1C(=O)c2ccccc2C1=O)C1=NN[C@@H]2C(=O)N(c3ccc(F)cc3)C(=O)[C@H]12", "Potency": "inactive"}
{"compound": "O=C1N/C(=N\\N=C\\c2ccco2)SC1Cc1ccc(F)cc1", "note": "(configuration not stated)", "Potency": "inactive"}
{"compound": "CCOC(=O)C1CCC(CN(Cc2ccc(OC)cc2)S(=O)(=O)c2ccc(F)c(C(=O)Nc3cc(C)ccc3C)c2)CC1", "note": "(configuration not stated)", "Potency": "inactive"}
{"compound": "O=C(CCN1C(=O)c2ccccc2C1=O)NCCCn1ccnc1", "Potency": "inactive"}
{"compound": "COc1ccc(C(=O)NNS(=O)(=O)c2ccc(C)cc2)cc1", "Potency": "inactive"}
{"compound": "O=C(/C=C/c1cn(CC(O)CN2CCc3ccccc32)c2ccccc12)c1ccc(Br)cc1", "note": "(configuration not stated)", "Potency": "inactive"}
{"compound": "Cc1cc(NC(=O)CSc2nc3ccccc3n2CC(C)C)no1", "Potency": "inactive"}
{"compound": "CC(=O)Nc1cc(C(=O)NCc2ccc(F)cc2)ccc1Sc1ccc(F)cc1", "Potency": "inactive"}
{"compound": "COC(=O)Cc1ccc(OC(=O)C2CCN(S(=O)(=O)c3ccc(OC)c(OC)c3)CC2)cc1", "Potency": "inactive"}
{"compound": "CCc1ccc(N(CC(=O)NCc2cccnc2)S(=O)(=O)c2ccccc2)cc1", "Potency": "0.135 µM (active)"}
{"compound": "O=C(CC(NCc1cccnc1)C(=O)O)Nc1ccc(O)cc1", "note": "(configuration not stated)", "Potency": "inactive"}
{"compound": "COC(=O)CSc1nnc(-c2cccnc2)o1", "Potency": "inactive"}
{"compound": "Cc1ccc(-c2nn(-c3ccccc3)cc2CN(Cc2ccccc2)C(=O)CCC(=O)O)o1", "Potency": "inactive"}
{"compound": "Cn1c(CNC(=O)c2ccccc2F)nnc1SCc1ccc(F)cc1", "Potency": "inactive"}
{"compound": "CC1CCc2noc(NC(=O)c3ccc([N+](=O)[O-])cc3)c2C1", "note": "(configuration not stated)", "Potency": "inactive"}
{"compound": "CCN(CCCNC(=O)c1cc2c(=O)n(CC)c3ccccc3c2s1)Cc1ccccc1", "Potency": "inactive"}
{"compound": "O=C(Oc1ccc(F)cc1)N1CCOCC1", "Potency": "inactive"}
{"compound": "Cc1ccc(/C=N/NC(=O)Cn2nc(C)c(Br)c2C)o1", "Potency": "inactive"}
{"compound": "CC(=O)C1C(c2ccc(Cl)cc2)c2c(n[nH]c2C)CC1(C)O", "note": "(configuration not stated)", "Potency": "inactive"}
{"compound": "O=C(c1ccccc1F)N1CCC(c2nc3c(nnn3Cc3cccc(F)c3)c(=O)[nH]2)CC1", "Potency": "inactive"}
{"compound": "O=C(NCCc1ccc(F)cc1)c1n[nH]c2ccccc12", "Potency": "16.9 µM (active)"}
{"compound": "C/C(=N/Nc1nc(-c2ccccc2)c(CC(=O)O)s1)c1ccccc1", "Potency": "5.36 µM (active)"}
{"compound": "COc1ccc2c(Sc3ccc(C)cc3)c(C(=O)NC(C)c3ccccc3)[nH]c2c1", "note": "(configuration not stated)", "Potency": "inactive"}
{"compound": "CC1CCCN(c2cc3c(cc2F)c(=O)c(S(=O)(=O)c2cccc(Cl)c2)cn3Cc2ccccc2)C1", "note": "(configuration not stated)", "Potency": "inactive"}
{"compound": "CCOC(=O)c1ccc(NC(=O)Cn2c(=O)cc(C)c3c(C)nn(-c4cccc(F)c4)c32)cc1", "Potency": "inactive"}
{"compound": "CN(C)CCCN(C(=O)c1ccc(S(=O)(=O)N2CCCc3ccccc32)cc1)c1nc2ccc(F)cc2s1", "Potency": "inactive"}
{"compound": "COc1ccc(-c2ocnc2C(=O)Nc2ccc3c(c2)CCC3)cc1", "Potency": "7.57 µM (active)"}
{"compound": "COc1cccc(NC(=O)c2ccc3nc(CCc4ccccc4)oc3c2)c1", "Potency": "23.9 µM (active)"}
{"compound": "C[C@@H]1C[C@@H]2O[C@H]2/C=C\\C=C\\C(=O)Cc2c(Cl)c(O)cc(O)c2C(=O)O1", "Potency": "inactive"}
{"compound": "Cc1cc(C)c2nc(NC(=O)C3CCCO3)sc2c1", "note": "(configuration not stated)", "Potency": "3.79 µM (active)"}
{"compound": "C/C(N)=C(/C#N)C(=O)COC(=O)c1cc(-c2cccc(Br)c2)nc2ccccc12", "Potency": "inactive"}
{"compound": "Cc1cnc(NC(=O)C2CCCC2)s1", "Potency": "inactive"}
{"compound": "COc1ccccc1OCCNc1cc(N2CCOCC2)ccc1[N+](=O)[O-]", "Potency": "15.1 µM (active)"}
{"compound": "Cc1cccnc1CCNC(=O)C1CCC(=O)N(Cc2cccc(F)c2)C1", "note": "(configuration not stated)", "Potency": "inactive"}
{"compound": "Cc1ccccc1NC(=O)Cn1cc(C(=O)c2cccs2)c2ccccc21", "Potency": "inactive"}
{"compound": "Cc1cccc(N(C(=O)Cc2cccs2)C(C(=O)NC2CCCC2)c2ccsc2)c1", "note": "(configuration not stated)", "Potency": "inactive"}
{"compound": "CCSc1ncc(Cl)c(C(=O)Nc2c(C(=O)c3ccccc3)oc3ccccc23)n1", "Potency": "inactive"}
{"compound": "Cc1ccc(C)c(OCCC(=O)Nc2cccc(S(=O)(=O)N3CCCC3)c2)c1", "Potency": "inactive"}
{"compound": "CC(C)c1ccc(OCC(=O)N(Cc2ccc(N(C)C)cc2)C2CCS(=O)(=O)C2)cc1", "note": "(configuration not stated)", "Potency": "inactive"}
{"compound": "Cc1ccccc1OCc1nc2c3cnn(-c4ccccc4F)c3ncn2n1", "Potency": "inactive"}
{"compound": "O=C(CCc1ccccc1)Nc1cccc(-c2nnc(-c3ccco3)o2)c1", "Potency": "inactive"}
{"compound": "CC(C)(C)OC(=O)N/N=C/c1cn(-c2ccccc2)nc1-c1cccnc1", "Potency": "inactive"}
{"compound": "CCCCN1C(=O)c2[nH]nc(-c3ccccc3O)c2C1c1cccc(OCc2ccccc2)c1", "note": "(configuration not stated)", "Potency": "inactive"}
{"compound": "O=C(CN1C(=O)/C(=C\\c2ccccc2F)SC1=S)Nc1nc2ccccc2s1", "Potency": "inactive"}
{"compound": "COc1cccc(NC(=O)Cn2c(=O)cc(C)c3c(C)nn(-c4cccc(F)c4)c32)c1", "Potency": "inactive"}
{"compound": "CCOC(=O)C1(CCOC)CCN(Cc2cc3ccccc3s2)CC1", "Potency": "inactive"}
{"compound": "COc1ccc(COC(=O)c2n[nH]c3ccccc23)cc1F", "Potency": "19 µM (active)"}
{"compound": "COc1ccccc1C(=O)NC(=S)Nc1ccccc1N1CCCCC1", "Potency": "inactive"}
{"compound": "CCOc1ccc(-c2nnn(CC(=O)N3CCN(c4ccc(F)cc4)CC3)n2)cc1OCC", "Potency": "inactive"}
{"compound": "CC(C)(C)NC(=O)c1cc(NC(=O)c2ccco2)cc(NC(=O)c2ccco2)c1", "Potency": "inactive"}
{"compound": "N/C(=N\\OC(=O)CCC1CCCCC1)c1ccccn1", "Potency": "0.536 µM (active)"}
{"compound": "CC(=O)Nc1nc(C)c(-c2csc(Nc3ccc(S(N)(=O)=O)cc3)n2)s1", "Potency": "inactive"}
{"compound": "COc1ccc(C(=O)/C=C/c2ccc(OC3CSC3)cc2)cc1", "Potency": "12 µM (active)"}
